Laboratory results taken from the supplement of paper PMC6555819.

Key:
Assay in all cases: PBM binding z-score (relative to random genomic background probes); higher = stronger binding; sequences stand for … in GC…GCGATTGACAGCGTAGAATGAAGG
[1] = tested on: RARb homodimer (NR concentration 270 nM)
Summary of the method: (§1)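 Binding z-scores take random background probes as their reference. They come from custom Agilent 4×180K protein-binding microarrays incubated 1 h with ligand-free nuclear receptor dimers, with antibodies against each partner (one per run) detecting binding. Scanned fluorescence was regression-normalized.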

[2] = tested on: RARg homodimer (NR concentration 270 nM)
Summary of the method: as §1

[3] = tested on: RXRa DBDmut IVT, anti-RXR (DBD mutation: RXRa K156A/R161A, NR concentration 90 nM)
Summary of the method: as §1

[4] = tested on: THRa:RXRa (NR concentration 90 nM, RXRa partner concentration 90 nM)
Summary of the method: as §1

[5] = tested on: THRa homodimer (NR concentration 90 nM)
Summary of the method: as §1

[6] = tested on: VDR homodimer (NR concentration 270 nM)
Summary of the method: as §1

[7] = tested on: RXRa homodimer (NR concentration 180 nM)
Summary of the method: as §1

[8] = tested on: VDR:RXRa (NR concentration 270 nM, RXRa partner concentration 90 nM)
Summary of the method: as §1

Sequence | PBM binding z-score [1] | PBM binding z-score [2] | PBM binding z-score [3] | PBM binding z-score [4] | PBM binding z-score [5] | PBM binding z-score [6] | PBM binding z-score [7] | PBM binding z-score [8]
CAAACCAGGTCACGAAAGGTCAAAGTCGAATGAC | 5.97 | 9.05 | 2.9 | 5.23 | 3.86 | 4.47 | – | –
CCTACTGGGCCAAAGGACATTGATTCCAATGCTC | 0.475 | 0.664 | -0.27 | -0.11 | -0.145 | -0.13 | 0.166 | –
CGTCCAAGGTCACCAGGTCAGTGAAAGCGACGTG | 5.13 | 7.7 | 3.61 | 4.45 | 4.12 | 3.44 | 7.13 | –
AATACAGGGTCCTCGTAGGCCAGAGTACGCACAG | 0.334 | 0.183 | -0.129 | 1.16 | 0.203 | 0.487 | 0.449 | –
CCTTACGGGTCTAGGTTATAGCACGGGTGGTACG | 0.113 | 0.0918 | -1.08 | 0.109 | 0.173 | -0.202 | – | –
CGTCCAAGGTCAATGCAAGGTCAGTGAAAGCATT | 5.5 | 7.06 | 3.92 | – | 4.02 | 3.85 | 6.02 | –
AGTCAAAGGTCAGGACGAGGTAACGTAAAGCACG | 4.82 | 7.93 | 1.32 | – | 2.11 | 0.891 | 7.47 | –
CCTCGGAGGACAACAGGAGGTCAAAGCTGCCAGA | 3.77 | 3.86 | 0.524 | 3.43 | 1.34 | 2.4 | 3.56 | –
CAAACTAGGTCACAGGGGTCAAAGTCCGTGCGTA | 5.94 | 7.58 | 3.6 | – | 3 | 7.07 | 8.57 | –
ATACCAAGGTCATCGTGAGGTCGTTGATACTAAC | 4.72 | 6.27 | 3.76 | – | 3.91 | 5.41 | 6.49 | –
GATACAGGGTGAAGGCCAGAGTACGCGTATTGAT | 0.673 | 0.704 | -0.695 | – | -0.473 | -0.248 | 0.721 | –
CGTCCAAGGTCAAAGGTCACTGAAGAGATGACGG | 5.74 | 8.6 | 4.13 | 4.9 | 3.25 | 4.21 | 10.1 | –
ATCGAAAGGTCGACGAGGAGAGTATACACCGTTT | 2.37 | 3.81 | 1.18 | 2.27 | -0.0264 | 0.681 | 3.91 | –
TGTCAAAGTTCTAAGGTAACGTAAGTATCCACAC | 0.168 | 0.585 | -0.0657 | 2.88 | 2.43 | -0.114 | – | 0.479
CGAACTAGGTCAAAGGTCAGTGAAAGGCGACGTA | 5.03 | 6.89 | 2.37 | 4.55 | 1.2 | 1.85 | – | –
TAGCCTAGGTCATTCAGGGGTCAGTATAGAAAGC | 5.2 | 6.28 | 2.75 | 4.22 | 2.13 | 4.47 | 5.8 | –
TCTGCTAGGTCAGGTGGTCAGCTAACGAGCTGCC | 2.83 | 3.58 | 0.176 | 1.77 | 0.331 | -0.539 | 1.66 | –
CGTCCAAGGTCACAGGAGGTCAGTGAAGACAGAT | 5.53 | 8.33 | 3.73 | 5.28 | 3.66 | 4.32 | – | –
CGAACTAGGTCACCAGGACAGCGAAGAGGTTGGA | 3.27 | 5.1 | 1.22 | 3.27 | 1.62 | 0.423 | 3.19 | –
CCTAGCAGGCCAGGTTCACTCAAGCATTTCGCTT | 0.543 | 0.106 | 2.28 | 0.5 | 0.0438 | 3.42 | 0.844 | –
AGTCAAAGGTCACTAGGTAACGTAAGATTCAGCT | 5.03 | 8.53 | 2.94 | 3.99 | 0.996 | 2.14 | – | –
TATCCTAGGTCAGATCGGGCCAGTATACGCTATA | 2.53 | 3.86 | 0.36 | 4.25 | 0.858 | 0.237 | 2.21 | –
AGTCAAAGTTCAGGACGAGGTCACGTAAAGCACG | 5.39 | 7.28 | 3.45 | – | 4.95 | 5.43 | 6.81 | –
CGAACTAGGTCAAAGGACAGGGAAAGGCGACGTA | 3.14 | 4.68 | 1.07 | 2.49 | 0.631 | 0.464 | 2.78 | –
TCTCGGAGGACACGAAGGTCAGCGCTTTCCAGAG | 3.93 | 4.24 | 0.82 | 3.23 | 1.21 | 1.46 | 2.38 | –
TGGCCTAGGTCATGGGCCAGTATACCACGCGAAC | 2.96 | 5.07 | -0.28 | 2.83 | 0.639 | -0.0403 | 3.6 | –
